GAA850 FXN act: frataxin GAA850 promoter activation | HEK293 lucGAA850 FXN promoter luciferase reporter, 24 h; percent of 10 µM SAHA response | activation, % at 6 µM | actives 0.56% (n = 360,000);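 active = activation above the average of all compounds screened plus 3 SD, cutoff fixed separately per campaign, cut at about 7.5% in these data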;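 also: 0% = DMSO wells and 100% = 10 µM SAHA wells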
MITF TRPM1 HTS: MITF TRPM1 promoter activation in melanoma cells. actives 0.75% (n = 300,000). SK-MEL-5 TRPM1-promoter luciferase, 24 h; % of positive control, neutral wells = 0. activation, % at 12.5 µM;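 active = mean activation of at least 80% with every replicate also reaching 80%; inconclusive = mean reaches 80% but some replicate falls short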;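 also: 0% = neutral control wells and 100% = parthenolide positive control wells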
Wnt bcat act: activates Wnt/beta-catenin signaling in a reporter cell assay; actives 1.2% (n = 300,000); activation, % at 9.35 µM; AID 743398; activator, plate reader; in the data active = activation above about 30%, passing the limit was not always enough; inconclusive = no clear call, values can overlap the other calls;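 also: 0% = neutral control wells and 100% = positive control wells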
Statin myotox sup: protects C2C12 myotubes from simvastatin toxicity; actives 0.78% (n = 330,000); ATP luminescence, 48 h; scaled: DMSO 0, geranylgeraniol control 100; AID 602340; rescue of ATP level, % at 7.49 µM;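 active = mean ATP rescue above about 67%, or every replicate alone reaching that limit, limit read from the data, passing the limit was not always enough; inconclusive = no clear call, values can overlap the other calls; inactive = mean under the limit and some replicate under it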;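 also: myotubes were challenged with 10 µM simvastatin during compound exposure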
esBAF inh: inhibitors of esBAF chromatin remodeling in mouse ES cells | Bmi1-luciferase knock-in reporter, 24 h; 100% = twice the neutral-well signal | reporter increase, % at 12.5 µM | actives 2% (n = 350,000); in the data active = activation above about 40%; inconclusive = no clear call, values can overlap the other calls;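 also: 0% = median of the plate's neutral control wells and 100% = double that signal; a rise in the Bmi1 reporter signal indicates esBAF inhibition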
Numbers without * were called inactive. Rows were chosen to be rich in hits. Some 3.3% of all compounds tested hit in one or more screens of this group.

What do the screens show for `O=C(/C=C/c1ccco1)NCCc1ccccc1`?
GAA850 FXN act: 6; MITF TRPM1 HTS: 63; Wnt bcat act: 55*; Statin myotox sup: 8; esBAF inh: 52*

How did COc1ccc(Nc2oc(-c3ccc(OC)cc3)nc2C#N)cc1 do in these assays?
GAA850 FXN act: 3; Wnt bcat act: 32*

What do the screens show for `Brc1ccc(-c2csc(-c3ccncc3)n2)cc1`?
GAA850 FXN act: 3; MITF TRPM1 HTS: inconclusive; Wnt bcat act: 55*

How did COc1ccc(NC(=O)c2ccc3c(c2)n(C)c(=O)n3C)cc1 do in these assays?
GAA850 FXN act: 2; MITF TRPM1 HTS: -13; Wnt bcat act: 0; Statin myotox sup: -4; esBAF inh: 15

How did COc1ccc(/C(N)=N/OC(=O)c2ccc3c(c2)OCO3)cc1OC do in these assays?
GAA850 FXN act: 4; MITF TRPM1 HTS: inconclusive; Wnt bcat act: 16; Statin myotox sup: -5; esBAF inh: 36

What do the screens show for `Clc1ccccc1CSc1cnnc2ccccc12`?
GAA850 FXN act: 4; MITF TRPM1 HTS: 48; Wnt bcat act: -5; Statin myotox sup: -16; esBAF inh: 45*

Results for CC(C)NC(=O)Cn1c(=O)n(CC(=O)N2CCCCC2)c(=O)c2sccc21 ?
GAA850 FXN act: 0; MITF TRPM1 HTS: -1; Wnt bcat act: -2; Statin myotox sup: 101*; esBAF inh: -4

How did C[C@@H]1CN([C@@H](C)CO)C(=O)Cc2cc(NC(=O)Cn3cnnn3)ccc2O[C@H]1CN(C)C do in these assays?
Statin myotox sup: 62; esBAF inh: -2

How did CC(C)c1cn(CC[C@H]2CC[C@@H](NC(=O)c3cccc(F)c3)[C@H](CO)O2)nn1 do in these assays?
Statin myotox sup: -1; esBAF inh: -1

How did O=C(C[C@H]1C=C[C@@H](NC(=O)Nc2cc(F)ccc2F)[C@H](CO)O1)NCc1ccccn1 do in these assays?
Statin myotox sup: 0; esBAF inh: -10

How did COCC(=O)Nc1ccc2c(c1)C(=O)N(C)C[C@@H](OC)[C@@H](C)CN(CC1CC1)[C@H](C)CO2 do in these assays?
Statin myotox sup: 5; esBAF inh: -1

How did O=C(NC1CCCC1)c1cc2cc(Br)ccc2o1 do in these assays?
GAA850 FXN act: 4; MITF TRPM1 HTS: inconclusive; Wnt bcat act: inconclusive; Statin myotox sup: -8; esBAF inh: 69*

What do the screens show for `CCOC(=O)c1cnc(SCC(C)C)nc1N`?
GAA850 FXN act: 4; MITF TRPM1 HTS: 109*; Wnt bcat act: 70*; Statin myotox sup: -20; esBAF inh: 52*

Results for Fc1ccc(-c2nnc(-c3ccc(Cl)cc3Cl)o2)cc1 ?
GAA850 FXN act: 1; Wnt bcat act: 20; Statin myotox sup: 2; esBAF inh: 31

Results for CCN1C(=O)[C@H]2[C@@H](c3ccc(C)cc3)N3C(=O)N(c4cccc(Cl)c4)C(=O)[C@@]3(Cc3ccc(Cl)cc3)[C@H]2C1=O ?
GAA850 FXN act: 1; MITF TRPM1 HTS: -4; Wnt bcat act: -3; Statin myotox sup: 4; esBAF inh: -8

What do the screens show for `COc1ccc(S(=O)(=O)Nc2cccc3c2O[C@@H](CN(C)C(=O)Nc2cccc4ccccc24)[C@H](C)CN([C@H](C)CO)C3=O)cc1`?
esBAF inh: 0

What do the screens show for `CCOC(=O)C1CCN(C(=O)c2ccc(N(C)S(C)(=O)=O)cc2)CC1`?
GAA850 FXN act: 0; MITF TRPM1 HTS: 3; Statin myotox sup: -6; esBAF inh: 7

What do the screens show for `C[C@@H]1CN([C@H](C)CO)S(=O)(=O)c2ccc(-c3ccccc3)cc2O[C@H]1CN(C)C(=O)Nc1ccccc1F`?
Statin myotox sup: -93

Results for O=C(c1cc2ccccc2[nH]1)N1O[C@@H]2C=C[C@H]1C2 ?
GAA850 FXN act: 2; MITF TRPM1 HTS: 0; Wnt bcat act: inconclusive; Statin myotox sup: 5; esBAF inh: 42*

Results for CCOC(=O)c1sc(NC(=O)Nc2ccc(Cl)cc2)nc1C ?
GAA850 FXN act: 3; Wnt bcat act: 39*; Statin myotox sup: -20; esBAF inh: 61*

What do the screens show for `Cc1ccc(NC(=O)c2ccoc2C)cc1C`?
GAA850 FXN act: 2; MITF TRPM1 HTS: 25; Wnt bcat act: 31*

Results for COc1ccc2[nH]c(=O)c(CN(C)C(=O)COc3ccccc3)cc2c1 ?
GAA850 FXN act: 0; MITF TRPM1 HTS: -1; Statin myotox sup: 72*; esBAF inh: -6

How did COC(=O)C1CCN(S(=O)(=O)c2c(C)n(C)c(=O)n(C)c2=O)CC1 do in these assays?
GAA850 FXN act: 0; MITF TRPM1 HTS: 1; Wnt bcat act: 48*; Statin myotox sup: 10; esBAF inh: -8

How did C[C@H](CO)N1C[C@H](C)[C@H](CN(C)S(=O)(=O)c2ccccc2)Oc2ncc(C#Cc3ccc(C(F)(F)F)cc3)cc2C1=O do in these assays?
Statin myotox sup: 37; esBAF inh: -13

How did CC(C)C(=O)Nc1ccc2c(c1)C(=O)N(C)[C@H]1CC[C@@H](CC(=O)NCCCN(C)C)O[C@@H]1CO2 do in these assays?
Statin myotox sup: -4; esBAF inh: 1

How did CCNC(=O)[C@@H]1[C@@H](CO)[C@@H]2Cn3c(ccc(-c4cncnc4)c3=O)[C@@H]2N1C(=O)c1ccccc1F do in these assays?
Statin myotox sup: -12; esBAF inh: -7

How did Cc1cccc(Nc2nc(CC(=O)O)cs2)c1 do in these assays?
GAA850 FXN act: 0; MITF TRPM1 HTS: 65; Wnt bcat act: -1; Statin myotox sup: 128*; esBAF inh: 18

How did O=C(Nc1ccc2c(c1)CCC2)c1c(F)cccc1Cl do in these assays?
GAA850 FXN act: 6; MITF TRPM1 HTS: 88*; Wnt bcat act: 17

What do the screens show for `O=C(Nc1ccc2c(c1)OCO2)c1cccc(Cl)c1`?
GAA850 FXN act: 1; MITF TRPM1 HTS: 104*; Wnt bcat act: -1; Statin myotox sup: -7; esBAF inh: 64*

Results for CCc1ccc(CN2CCN(C(=O)c3ccco3)CC2)cc1 ?
GAA850 FXN act: 2; MITF TRPM1 HTS: -2; Wnt bcat act: 0; Statin myotox sup: -1; esBAF inh: 5

Results for C[C@H](CO)N1C[C@H](C)[C@H](CN(C)Cc2ccncc2)Oc2ncc(C#CC3CCCCC3)cc2C1=O ?
Statin myotox sup: 20

What do the screens show for `O=C(COc1ccc(Cl)cc1Br)NC(=O)NC1CCCC1`?
GAA850 FXN act: 4; MITF TRPM1 HTS: 152*; Wnt bcat act: 54*; Statin myotox sup: -3; esBAF inh: 72*

How did C/C(=C\C(=O)c1ccc(C)cc1)Nc1cccc(O)c1 do in these assays?
GAA850 FXN act: 0; MITF TRPM1 HTS: 66; Statin myotox sup: 15; esBAF inh: 72*

What do the screens show for `CCOC(=O)c1sc(NC(=O)c2ccco2)nc1-c1ccccc1`?
GAA850 FXN act: 0; MITF TRPM1 HTS: 5; Wnt bcat act: -4; Statin myotox sup: 0; esBAF inh: -4

Results for C=CCn1c(=O)c2c(nc3n2CC(C)CN3c2cccc(OC)c2)n(C)c1=O (stereo not given) ?
GAA850 FXN act: 2; MITF TRPM1 HTS: -17; Wnt bcat act: 0; Statin myotox sup: 120*; esBAF inh: -7

Assay outcomes from PubChem BioAssay.
